Screening data from PubChem BioAssay.
JMJD2A Tudor inh: JMJD2A Tudor domain (human) inhibition | O75164 | AlphaScreen JMJD2A-Tudor / H3K4me3 peptide binding | Potency, µM (titrated, usually from 114 µM), inactives show at the top dose activity change, negative = inhibition, actives largely listed as inhibitors | 4.4% of 390,000 active; also: % is scaled to controls: 0 for no effect and ±100 for the full control effect; nearly all actives have a fitted effect of over 50% in size
HP1b binding inh: inhibitors of HP1-beta chromodomain binding to methylated histone tails. P83916. AlphaScreen HP1-beta / biotin-H3K9me3 peptide binding. Potency, µM (doses to about 114 µM), for the others: at the top dose activity change, negative = inhibition, usual class: inhibitors. 0.56% of 390,000 active. AID 540317; also: nearly all actives have a fitted effect of over 70% in size
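HP1-beta protein (50 nM final) preincubated 30 min at room temperature with biotinylated H3(1-18)K9me3 peptide (50 nM) in PBS pH 7.4, 0.01% Tween-20, then compound added for 30 min. AlphaScreen streptavidin donor/nickel chelate acceptor beads (10 ug/mL final), 30 min dark, luminescence read.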
PLK1 PBD block: PLK1 (human) polo-box domain binding inhibition; P53350; 2.8% of 360,000 active; Plk1 PBD binding of FITC phosphopeptide, fluorescence polarization; Potency, µM, inactives show max response, negative = inhibition, hits mostly inhibitors; AID 720504; also: series mostly up to about 57 µM; % is scaled to controls: 0 for no effect and ±100 for the full control effect; nearly all actives have a fitted effect of over 65% in size
VDR inhibitor: vitamin D3 receptor (human) inhibition. AID 504847. VDR-SRC2-3 peptide fluorescence polarization, 2 h. 0.93% of 400,000 active. Potency, µM, inactives show max response, negative = inhibition, hits mostly inhibitors; also: % is scaled to controls: 0 for no effect and ±100 for the full control effect
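Inhibition of the VDR/SRC2-3 peptide interaction is quantified by fluorescence polarization. Compounds (23 nl, pintool) incubate with the reagents for 2 hours at ambient room temperature.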
G9a block: G9a (human) methyltransferase inhibition | Q96KQ7 | G9a H3K9 monomethylation, AlphaScreen, 2 h | Potency, µM (top dose mostly 102 µM), inactives show at the top dose activity, negative = inhibition, usual class: inhibitors | 8.8% of 350,000 active | AID 504332; also: % is scaled to controls: 0 for no effect and ±100 for the full control effect; nearly all actives have a fitted effect of over 75% in size
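Step 1: enzyme (final 20 nM) with compound, 15 min RT. Step 2: substrate peptide 500 nM and SAM 20 uM, 2 h RT. Step 3: anti-H3K9me1 antibody and AlphaScreen beads, 10 min, then plate read.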
BAZ2B block: inhibitors of human BAZ2B bromodomain; AlphaScreen BAZ2B-H3K14Ac peptide displacement; Potency, µM (highest dose often 114 µM), for inactives: at the highest dose activity change, negative = inhibition, actives largely listed as inhibitors; 4.4% of 360,000 active; AID 504333; also: % is scaled to controls: 0 for no effect and ±100 for the full control effect; nearly all actives have a fitted effect of over 60% in size
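In this displacement format the biotinylated H3(5-23) peptide acetylated at Lys14 serves as ligand at 50 nM, with BAZ2B at 50 nM in PBS pH 7.4 containing 0.01% Tween-20. Donor and acceptor beads are 10 ug/mL final.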
* = called active by the depositor; ? = inconclusive; / = no result shown; [ ] = dose if it differs, or a comment. Hits are enriched below; roughly 11% of the tested compounds scored in any of these assays. Calls follow the shape of the dose curve; as a rule, active = well fitted curve in the direction sought with a large enough effect; inconclusive = small, poorly fitted or top-dose-only effect, or another doubt; inactive = no such curve, though single readings can be large; an effect the other way counts as inactive or inconclusive. Potency is read from the fitted curve at half-maximal effect.

SMILES	JMJD2A Tudor inh	HP1b binding inh	PLK1 PBD block	VDR inhibitor	G9a block	BAZ2B block
CCN(CCCNC(=O)CSc1cc(=O)n(C)c2ccccc12)c1ccccc1	?	11%	/	-5%	?	/
O=c1[nH][nH]c2c1[C@H](c1ccc(F)cc1)O[C@H](CCC(F)(F)F)C2	/	/	7.5µM*	/	/	/
Clc1ccc(-n2nnc(-c3nccs3)n2)cc1Cl	16µM*	-2%	27µM*	-20%	3.2µM*	-14%
Cc1ccccc1OCC(O)CN1CCN(CC(O)COc2ccccc2C)C(C)C1 (stereo not given)	2µM*	?	1%	2%	18%[2.33 µM]	22µM*
COc1ccc(NC(=O)COCc2cc(-c3ccc4c(c3)OCO4)on2)cc1	1%	27%	/	4%	1%[59 µM]	4%
COc1ccc(O)c(/C=N/NC(=S)Nc2cccc(S(=O)(=O)N(C)C)c2)c1	22µM*	-32%	4%	-5%	?	7.9µM*
CCOC(=O)/C(=C/c1ccc(OC(=O)c2ccccc2)cc1)C(C)=O	8%	50%	5.3µM*	?	45µM*	4%
Cc1ccc(/C=N/n2c(C)cc(C)c(C#N)c2=O)cc1	-4%	51%	0%	6%	24%[59 µM]	-5%
Cc1cc[n+](-c2[nH]c(=O)sc2/C=N/N=C(\[O-])c2ccccc2)cc1	?	10%	-18%	-15%	-39%	50µM*
O=C(c1ccco1)N1CCN(S(=O)(=O)c2ccc(Br)s2)CC1	-16%	4%	-14%	-19%	13µM*	-12%
CCc1ccccc1NC(=O)Cn1nnc(C(=O)OC)c1C(=O)OC	-36%	13%	/	-6%	2%[59 µM]	-1%
CC(C)C[C@H](NC(=O)NCc1ccc(Cl)cc1)C(=O)O	-25%	13%	-1%	-13%	35µM*	2%
CC(=O)OCC1(C)CN(c2ccccc2)NC1=O (stereo not given)	-9%	16%	-21%	-2%	14µM*	-22%
COc1ccc(-c2nc(-c3ccc(O)cc3O)cs2)cc1OC	?	-24%	?	6%	?	?
CCSc1oc(-c2ccco2)nc1S(=O)(=O)c1ccc(F)cc1	-15%	14%	-7%	-7%	4µM*	3%
CCOc1ccccc1NC(=O)Cn1cnc2c1c(=O)n(C)c(=O)n2C	-20%	15%	/	-2%	-5%[59 µM]	0%
COc1ccc([N+](=O)[O-])cc1NC(=O)CC(c1ccccc1)c1ccccc1	-11%	25%	-11%	-16%	4%[59 µM]	6%
CCS(=O)(=O)N1CCN(CC2CC3C=CC2C3)CC1 (stereo not given)	1.3µM*	?	-5%	-15%	11µM*	50µM*
CC1CN(c2cc(=O)n(-c3ccccc3)c(=O)[nH]2)CC(C)O1 (stereo not given)	1%	10%	0%	-19%	40µM*	10%
COc1ccc(NC(=O)C(OC(=O)CNC(=O)c2ccccc2)c2ccccc2)cc1Cl (stereo not given)	-23%	/	/	/	/	/
N#Cc1ccccc1OCC(=O)N(C1CCCCC1)C1CCS(=O)(=O)C1 (stereo not given)	-19%	0%	-5%	-18%	-44%	-33%
CCN(Cc1ccc2c(c1)OCCO2)C(=O)CN1C(=O)NC2(CCCCC2)C1=O	-5%	11%	2%	-23%	-23%[59 µM]	-3%
O=C(CCN1CCCCCC1)c1ccccc1	6%[11.4 µM]	38%	?	-7%	?	1%
